An excerpt weighted towards active compounds, which were near 19% of everything screened.
SARS PLpro yeast = qHTS of Yeast-based Assay for SARS-CoV PLP. S. cerevisiae expressing SARS-CoV PLpro, growth rescue. Potency, µM (doses to about 32.9 µM), inactives show top-dose activity, positive = growth rescue, hits mostly activators. 330,000 tested, 0.19% active. AID 485353, 2010; calls by dose curve; further: potency means the concentration at half of the fitted maximal effect; 0% is about no effect; nearly all actives have a fitted effect of over 55% in size
CHX counter = Cycloheximide Counterscreen for Small Molecule Inhibitors of Shiga Toxin | max response, % | AID 2314, 2010 | cell reporter, cycloheximide protein synthesis inhibition counterscreen | 300,000 tested, 12% active; in the data active means max response mostly above about 13%, no sharp cut-off; inactive means mostly below about 14%; further: read at 38.3 µM for the half of the compounds with a filed dose; 0% is about no effect
Pf growth 96h = Primary qHTS for delayed death inhibitors of the malarial parasite plastid, 96 hour incubation | AID 504834, 2011 | Potency, µM (series often up to 28.7 µM), inactives show at the top dose activity change, negative = inhibition, usual class: inhibitors | P. falciparum luciferase reporter growth, 96 h | 320,000 tested, 6.9% active; further: potency means the concentration at half of the fitted maximal effect; on the % scale 0 is the no-effect control and ±100 the full control effect
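Delayed-death screen, second-generation endpoint: infected erythrocytes, 2% hematocrit, 0.05% parasitemia final; 96 hours at 37 C, 5% CO2; luciferase detection reagent; luminescence decrease equals reduced growth.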
Pf growth 48h = Primary qHTS for delayed death inhibitors of the malarial parasite plastid, 48 hour incubation | Potency, µM (series often up to 28.7 µM), inactives show at the top dose activity change, negative = inhibition, hits mostly inhibitors | P. falciparum luciferase growth in erythrocytes, 48 h | 310,000 tested, 5.9% active; further: potency means the concentration at half of the fitted maximal effect; on the % scale 0 is the no-effect control and ±100 the full control effect
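Compounds are pin-transferred into medium, infected erythrocytes (2% hematocrit, 0.1% parasitemia final) are added, and plates sit one parasite generation at 37 C in 5% CO2. Detection reagent is then added and luminescence measured.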
AMA1 RON2 block = qHTS for Inhibitors of AMA1-RON; Towards Development of Antimalarial Drug Lead: Primary Screen | AlphaScreen AMA1-biotinylated RON2 peptide binding | Potency, µM (series often up to 58.2 µM), inactives show top-dose activity change, negative = inhibition, most hits filed as inhibitors | 360,000 tested, 0.2% active | AID 720542, 2013;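 further: potency means the concentration at half of the fitted maximal effect; 0% = vehicle wells and -100% = peptide control; nearly all actives have a fitted effect of over 45% in size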
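AMA1 (3D7) with his tag at 25 nM final met compounds first, then biotinylated RON2 peptide at 25 nM; detection used donor plus acceptor beads, 10 µg/mL apiece, read by AlphaScreen after 30 min at room temperature.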
Shiga toxin inh = A qHTS for Small Molecule Inhibitors of Shiga Toxin; Vero cells, Shiga toxin protein synthesis inhibition reporter; 290,000 tested, 9.2% active; inhibition, % at 38.7 µM; in the data active means inhibition mostly above about 28%, no sharp cut-off; inactive means mostly below about 43%; further: 0% is about no effect
Starred values were filed as active, the others as inactive; i = inactive; ? = inconclusive; nt = no result shown; + = active, no number; [ ] = another dose, or the depositor's remark. Unless noted, the call rests on the fitted dose curve; in most records, active means well fitted curve in the direction sought with a large enough effect; inconclusive means small, poorly fitted or top-dose-only effect, or another doubt; inactive means no such curve, though single readings can be large; an effect the other way counts as inactive or inconclusive.

SMILES	SARS PLpro yeast	CHX counter	Pf growth 96h	Pf growth 48h	AMA1 RON2 block	Shiga toxin inh
Cn1c(/C=C/c2ccc(Br)cc2)c([N+](=O)[O-])c(=O)n(C)c1=O	-5%	-3	33%	9.3µM*	-9%	-9
CCNC(=O)c1ccc(-n2nc(C)cc2-c2ccccc2)cc1	-5%	-3	1.5µM*	?	0%	-16
Cc1cc2c(c(=O)o1)C1(C(=O)N(CC(=O)O)c3ccccc31)C(C#N)=C(N)O2 (stereo not drawn)	4%	-1	?	27%	-10%	-3
CCCc1cc(N2CCOCC2)n2ncc(-c3ccccc3)c2n1	1%	39*	38%	29%	53%	58*
Cc1cc(NC(=O)CSc2ccc(-c3nc4cc(C)c(C)cc4[nH]3)cn2)no1	-4%	38*	34%	3.3µM*	9%	60*
O=C(c1c(F)cccc1F)N1CCN(c2ccccc2F)CC1	10%	10	-7%	6%	7%	-13
OCCC1CN(Cc2cccc(-n3cccn3)c2)CCN1Cc1ccccc1 (stereo not drawn)	1%	6	?	0%	-3%	-2
COc1ccccc1NS(=O)(=O)c1ccc(C(=O)NCC(c2cccs2)N2CCOCC2)cc1 (stereo not drawn)	3%	nt	nt	nt	9%	nt
Cc1ccc(Nc2nc(Cl)nc(NC(C)(C)C)n2)cc1	-17%	54*	186%	41%	-21%	60*
O=C(CCn1c(=O)[nH]c2ccccc2c1=O)N1CC=C(c2ccccc2)CC1	-7%	1	-25%	-1%	-10%	-4
O=C(OCC(=O)N(CCc1ccccc1)Cc1ccccc1)c1cccc(S(=O)(=O)N2CCOCC2)c1	nt	nt	nt	nt	0%	nt
Cc1cc(C(=O)CSc2nnc(N)s2)c(C)n1C1CC1	2%	nt	23%	44%	4%	nt
CC(C)N(Cc1ccccc1)C(=O)c1ccc2c(c1)OCO2	-7%	-1	2%	-2%	17%	-13
COc1cc2ccccc2cc1C(=O)N/N=C/c1cccs1	nt	nt	nt	nt	12%	nt
NC(=O)COC(=O)c1c2c(nc3ccccc13)CCCCC2	-4%	7	-13%	-20%	-5%	-23
Cc1nc2cc(CO)ccc2n1C	-1%	-3	9.3µM*	7%	-10%	-7
Cc1ccc(C(=O)NNC(=O)C2CCN(c3nccc(C)n3)CC2)cc1	-3%	-2	24%	8%	40%	9
Cc1ccc(NC(=O)COC(=O)Cc2c[nH]c3ccccc23)cc1C	-4%	nt	-11%	34%	0%	nt
CCOC(=O)c1c(C)n(C)c2ccc(OC)c(NC(=O)CN3CCN(C(=O)c4ccco4)CC3)c12	1%	-2	?	5.2µM*	3%	-4
Cc1cc(C)c(Nc2cc(S(=O)(=O)O)c(N)c3c2C(=O)c2ccccc2C3=O)c(C)c1	-29%	-9	?	?	28µM*	-14
O=C(O)CCCN1C(=O)/C(=C\C(Cl)=C\c2ccccc2)SC1=S	-2%	0	?	9.3µM*	-9%	-6
Cc1ccc(C(=O)Nc2ccc3nc(C)sc3c2)s1	-16%	43*	nt	57%	-13%	112*
CN(Cc1cnn(Cc2ccccc2)c1)C(=O)CN=C1NS(=O)(=O)c2ccccc21	-5%	nt	-6%	-7%	6%	nt
Cc1ccc(C(=O)N[C@@H](C)CN2C3=NC[C@@H](Cc4ccccc4)N3C[C@H]2Cc2ccc(O)cc2)cc1Br	0%	-2	2.9µM*	5.2µM*	-20%	-5
Cc1cc(C)n2nc(SCC(=O)N3CCOCC3)nc2n1	-2%	nt	-6%	31%	-8%	nt
SMILES	SARS PLpro yeast	CHX counter	Pf growth 96h	Pf growth 48h	AMA1 RON2 block	Shiga toxin inh
CCOC(=O)c1cnc2c(-c3ccccc3)c(C)nn2c1N	-1%	-2	?	nt	27%	-5
Cc1ccc(NC(=O)n2ncc3c(C)cccc32)c(C)c1	1%	38*	2%	117%	?	34*
Cc1ccccc1C(=O)c1c[nH]c(C(=O)N=CN(C)C)c1	-1%	-2	12%	12%	13%	-13
O=C(CCC(=O)N1CCOc2ccccc21)NCCc1ccccc1	2%	8.3*	15µM*	33%	-8%	12
COc1ccc(-c2cc(C3CCNCC3)[nH]n2)cc1	12%	10	2.3µM*	2.6µM*	-6%	23
O=C(Nc1ccc(Cl)cc1)Nc1nc(-c2ccccc2)cs1	0%	6	?	-17%	-1%	43
COc1ccc2oc(C(=O)NC3CCCCC3)c(C)c2c1	0%	47*	-24%	41%	3%	114*
O=C1C(NS(=O)(=O)c2ccc(Br)cc2)=C(N2CCCCC2)C(=O)c2ccccc21	0%	-2	9.3µM*	12µM*	16µM*	-4
CCOC(=O)c1ccc(NC(=O)Cn2ncc(Cl)c(Cl)c2=O)cc1	-16%	-8	-17%	?	-24%	-18
C/C(=N\Nc1ccccc1)c1cccc(N)c1	-7%	23*	?	8%	-10%	40
CC(C)C(c1nnnn1C1CCCC1)N1CCc2ccccc21 (stereo not drawn)	2%	-4	?	?	-13%	-22
O=S(=O)(c1cccc(F)c1)N1CCN(Cc2cc3c(cc2Br)OCCO3)CC1	7%	nt	?	9.3µM*	-8%	nt
Cc1ccc(SC(C)c2nc(-c3ccccc3)no2)cc1 (stereo not drawn)	-24%	23*	-17%	-3%	?	44
O=C(COC(=O)CNS(=O)(=O)c1ccc2ccccc2c1)Nc1ccccc1Sc1ccccc1	1%	-1	34%	4%	0%	-4
C/C(=N/NC(=O)c1cccc(N2CCCC2=O)c1)c1ccncc1	0%	48*	6%	68%	48%	55*
Cc1cc(C)n2nc(SCc3nc4ccccc4[nH]3)nc2n1	19%	14	7.4µM*	45%	-1%	+
Cc1ccc(C(=O)c2ccc(O)cc2)cc1C	-18%	18*	-15%	28%	-19%	52
O=C(NCC(c1ccco1)N1CCCC1)c1ccccc1F (stereo not drawn)	-2%	6	nt	4%	12%	-8
CC1=CC(=C2C(=O)c3ccccc3C2=O)C=C(C)O1	2%	11*	-27%	26%	5%	18
Cc1cc2oc(=O)cc(CN3CCCCC3C)c2cc1C (stereo not drawn)	-2%	-1	9.3µM*	10µM*	1%	1
CC(C)c1ccc(CN(C)CC(O)c2ccccc2)cc1 (stereo not drawn)	-1%	8	9.3µM*	2.6µM*	7%	13
CCc1ccc(NC(=O)N(C2CCCCC2)C(C)c2cccnc2)cc1 (stereo not drawn)	3%	33*	43%	nt	-2%	80
O=C(Nc1ccccc1)N1CC=C(c2ccc(F)cc2)CC1	-22%	52*	nt	10µM*	2%	95*
O=C(Nc1cc([N+](=O)[O-])ccc1Cl)C1CC1	12%	3	13%	22%	20%	18
